Assay results from the supplement of paper PMC8728848.
This is one part of a sample in which the strongest signals are shown more often than they occur.

Legend:
Experiment in all cases: glycan array binding signal (z-score within array); higher = stronger binding
Settings in all cases: glycan notation: IUPAC condensed, linker removed
[1] = biological target: Fuc(a1-2)Gal(b1-3)GlcNAc(b1-2)Man(a1-3)[Fuc(a1-2)Gal(b1-3)GlcNAc(b1-2)Man(a1-6)]Man(b1-4)GlcNAc(b1-4)GlcNAc
Procedure, shortened: (§1)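 The Consortium for Functional Glycomics database supplied 3228 glycan arrays, of which those lacking an available protein sequence were dropped. The binding signal, a within-array Z-score, was averaged across arrays of the same protein sequence and across linkers. Negative scores can be read as non-binding.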

[2] = biological target: Fuc(a1-2)Gal(b1-3)GlcNAc(b1-3)Gal(b1-4)Glc
Procedure, shortened: as §1

[3] = biological target: Fuc(a1-2)Gal(b1-4)GlcNAc(b1-2)Man(a1-3)[Fuc(a1-2)Gal(b1-4)GlcNAc(b1-2)Man(a1-6)]Man(b1-4)GlcNAc(b1-4)[Fuc(a1-6)]GlcNAc
Procedure, shortened: as §1

[4] = biological target: Fuc(a1-2)Gal(b1-4)GlcNAc(b1-3)[Fuc(a1-2)Gal(b1-4)GlcNAc(b1-6)]GalNAc
Procedure, shortened: as §1

[5] = biological target: Fuc(a1-2)[Gal(a1-3)]Gal(b1-4)GlcNAc
Procedure, shortened: as §1

[6] = biological target: Fuc(a1-2)[Gal(a1-3)]Gal(b1-4)GlcNAc(b1-6)GalNAc
Procedure, shortened: as §1

[7] = biological target: Fuc(a1-2)[GalNAc(a1-3)]Gal(b1-3)GlcNAc(b1-3)GalNAc
Procedure, shortened: as §1

[8] = biological target: Fuc(a1-2)[GalNAc(a1-3)]Gal(b1-4)GlcNAc(b1-3)GalNAc
Procedure, shortened: as §1

[9] = biological target: Fuc(a1-3)[Gal(b1-4)]GlcNAc(b1-3)Gal(b1-4)[Fuc(a1-3)]GlcNAc(b1-3)Gal(b1-4)[Fuc(a1-3)]GlcNAc
Procedure, shortened: as §1

[10] = biological target: Fuc(a1-3)[Gal(b1-4)]GlcNAc(b1-6)GalNAc
Procedure, shortened: as §1

[11] = biological target: Fuc(a1-3)[Gal(b1-4)]GlcNAc(b1-6)[Gal(b1-3)GlcNAc(b1-3)]Gal(b1-4)Glc
Procedure, shortened: as §1

Fuc(a1-4)GlcNAc = biological target: Fuc(a1-4)GlcNAc
Procedure, shortened: as §1

[12] = biological target: Gal(a1-3)Gal(b1-3)GlcNAc(b1-2)Man
Procedure, shortened: as §1

[13] = biological target: Gal(a1-3)Gal(b1-4)GlcNAc(b1-6)GalNAc
Procedure, shortened: as §1

[14] = biological target: Gal(b1-3)GalNAc(b1-4)Gal(b1-4)Glc
Procedure, shortened: as §1

[15] = biological target: Gal(b1-3)GlcNAc(b1-3)Gal(b1-4)GlcNAc
Procedure, shortened: as §1

[16] = biological target: Gal(b1-3)GlcNAc(b1-3)Gal(b1-4)GlcNAc(b1-6)[Gal(b1-3)GlcNAc(b1-3)]Gal(b1-4)Glc
Procedure, shortened: as §1

[17] = biological target: Gal(b1-3)GlcNAc(b1-6)[Gal(b1-3)]GalNAc
Procedure, shortened: as §1

[18] = biological target: Gal(b1-3)[Fuc(a1-4)]GlcNAc(b1-2)Man(a1-3)[Gal(b1-3)[Fuc(a1-4)]GlcNAc(b1-2)Man(a1-6)]Man(b1-4)GlcNAc(b1-4)[Fuc(a1-6)]GlcNAc
Procedure, shortened: as §1

[19] = biological target: Gal(b1-3)[Fuc(a1-4)]GlcNAc(b1-3)Gal(b1-4)[Fuc(a1-3)]GlcNAc
Procedure, shortened: as §1

[20] = biological target: Gal(b1-3)[Fuc(a1-4)]GlcNAc(b1-6)GalNAc
Procedure, shortened: as §1

[21] = biological target: Gal(b1-4)GlcNAc(b1-2)Man(a1-3)[Gal(b1-4)GlcNAc(b1-2)Man(a1-6)]Man(b1-4)GlcNAc(b1-4)[Fuc(a1-6)]GlcNAc
Procedure, shortened: as §1

[22] = biological target: Gal(b1-4)GlcNAc(b1-2)[Gal(b1-4)GlcNAc(b1-4)]Man(a1-3)[GlcNAc(b1-4)][Gal(b1-4)GlcNAc(b1-2)[Gal(b1-4)GlcNAc(b1-6)]Man(a1-6)]Man(b1-4)GlcNAc(b1-4)GlcNAc
Procedure, shortened: as §1

[23] = biological target: Gal(b1-4)GlcNAc(b1-3)Gal(b1-4)GlcNAc(b1-3)Gal(b1-4)GlcNAc(b1-2)Man(a1-3)[Gal(b1-4)GlcNAc(b1-3)Gal(b1-4)GlcNAc(b1-3)Gal(b1-4)GlcNAc(b1-2)Man(a1-6)]Man(b1-4)GlcNAc(b1-4)[Fuc(a1-6)]GlcNAc
Procedure, shortened: as §1

[24] = biological target: Gal(b1-4)GlcNAc(b1-3)Gal(b1-4)GlcNAc(b1-3)[Gal(b1-4)GlcNAc(b1-3)Gal(b1-4)GlcNAc(b1-6)]GalNAc
Procedure, shortened: as §1

[25] = biological target: Gal(b1-4)GlcNAc(b1-3)Gal(b1-4)GlcNAc(b1-6)[Gal(b1-3)]GalNAc
Procedure, shortened: as §1

Gal3S(b1-3)GalNAc = biological target: Gal3S(b1-3)GalNAc
Procedure, shortened: as §1

Gal3S6S(b1-4)GlcNAc6S = biological target: Gal3S6S(b1-4)GlcNAc6S
Procedure, shortened: as §1

Gal6S(b1-3)GlcNAc = biological target: Gal6S(b1-3)GlcNAc
Procedure, shortened: as §1

Gal6S(b1-4)Glc = biological target: Gal6S(b1-4)Glc
Procedure, shortened: as §1

[26] = biological target: GalNAc(b1-3)Gal(a1-4)Gal(b1-4)GlcNAc(b1-3)Gal(b1-4)Glc
Procedure, shortened: as §1

GalNAc(b1-4)GlcNAc = biological target: GalNAc(b1-4)GlcNAc
Procedure, shortened: as §1

GalNAc4S6S(b1-4)GlcNAc = biological target: GalNAc4S6S(b1-4)GlcNAc
Procedure, shortened: as §1

[27] = biological target: GlcNAc(a1-4)Gal(b1-4)GlcNAc(b1-3)Gal(b1-4)[Fuc(a1-3)]GlcNAc(b1-3)Gal(b1-4)[Fuc(a1-3)]GlcNAc
Procedure, shortened: as §1

[28] = biological target: GlcNAc(b1-3)Gal(b1-4)GlcNAc(b1-6)[Gal(b1-3)]GalNAc
Procedure, shortened: as §1

GlcNAc(b1-6)GalNAc = biological target: GlcNAc(b1-6)GalNAc
Procedure, shortened: as §1

Kdn(a2-6)Gal(b1-4)GlcNAc = biological target: Kdn(a2-6)Gal(b1-4)GlcNAc
Procedure, shortened: as §1

[29] = biological target: Man(a1-2)Man(a1-2)Man(a1-6)[Man(a1-3)]Man
Procedure, shortened: as §1

[30] = biological target: Man(a1-3)[Man(a1-6)]Man(b1-4)GlcNAc(b1-4)[Fuc(a1-6)]GlcNAc
Procedure, shortened: as §1

[31] = biological target: Neu5Ac(a2-3)Gal(b1-3)GalNAc(b1-4)[Neu5Ac(a2-3)]Gal(b1-4)Glc
Procedure, shortened: as §1

[32] = biological target: Neu5Ac(a2-3)Gal(b1-3)]Neu5Ac(a2-3)Gal(b1-4)]GlcNAc
Procedure, shortened: as §1

[33] = biological target: Neu5Ac(a2-3)Gal(b1-4)GlcNAc(b1-2)Man(a1-3)[Neu5Ac(a2-3)Gal(b1-4)GlcNAc(b1-2)Man(a1-6)]Man(b1-4)GlcNAc(b1-4)GlcNAc
Procedure, shortened: as §1

[34] = biological target: Neu5Ac(a2-3)Gal(b1-4)GlcNAc(b1-3)Gal(b1-4)GlcNAc(b1-6)[Gal(b1-3)]GalNAc
Procedure, shortened: as §1

[35] = biological target: Neu5Ac(a2-3)Gal(b1-4)GlcNAc(b1-3)Gal(b1-4)[Fuc(a1-3)]GlcNAc
Procedure, shortened: as §1

[36] = biological target: Neu5Ac(a2-3)Gal(b1-4)GlcNAc(b1-6)[Gal(b1-3)]GalNAc
Procedure, shortened: as §1

[37] = biological target: Neu5Ac(a2-3)Gal(b1-4)[Fuc(a1-3)]GlcNAc(b1-3)GalNAc
Procedure, shortened: as §1

Neu5Ac(a2-3)GalNAc = biological target: Neu5Ac(a2-3)GalNAc
Procedure, shortened: as §1

[38] = biological target: Neu5Ac(a2-6)Gal(b1-4)GlcNAc(b1-2)Man(a1-6)[GlcNAc(b1-2)Man(a1-3)]Man(b1-4)GlcNAc(b1-4)GlcNAc
Procedure, shortened: as §1

[39] = biological target: Neu5Ac(a2-6)Gal(b1-4)GlcNAc(b1-2)[Neu5Ac(a2-6)Gal(b1-4)GlcNAc(b1-4)]Man(a1-3)[GlcNAc(b1-4)][Neu5Ac(a2-6)Gal(b1-4)GlcNAc(b1-4)Man(a1-6)]Man(b1-4)GlcNAc(b1-4)GlcNAc
Procedure, shortened: as §1

[40] = biological target: Neu5Ac(a2-6)Gal(b1-4)GlcNAc(b1-3)Gal(b1-4)GlcNAc(b1-6)[Gal(b1-3)]GalNAc
Procedure, shortened: as §1

[41] = biological target: Neu5Ac(a2-6)Gal(b1-4)GlcNAc(b1-3)[Neu5Ac(a2-6)Gal(b1-4)GlcNAc(b1-6)]GalNAc
Procedure, shortened: as §1

[42] = biological target: Neu5Ac(a2-6)Gal(b1-4)GlcNAc(b1-6)[Gal(b1-3)]GalNAc
Procedure, shortened: as §1

[43] = biological target: Neu5Ac(a2-8)Neu5Ac(a2-3)Gal(b1-3)GalNAc(b1-4)[Neu5Ac(a2-3)]Gal(b1-4)Glc
Procedure, shortened: as §1

B1: Aap arpt (Staphylococcus epidermidis) (protein)
chain: NNEAPQMSSTLQAEEGSNAEAPQSEPTKAEEGGNAEAAQSEPTKAEEGGNAEAPQSEPTKAEEGGNAEAAQSEPTKTEEGSNVKAAQSEPTKAEEGSNAEAPQSEPTKTEEGSNAKAAQSEPTKAEEGGNAEAAQSEPTKTEEGSNAEAPQSEPTKAEEGGYAEAPQSEPTKTEEGGNAEAPNVPTIKA
glycan array binding signal (z-score) [1]: 1.6 | glycan array binding signal (z-score) [2]: 0.811 | glycan array binding signal (z-score) [3]: -0.547 | glycan array binding signal (z-score) [4]: -1.34 | glycan array binding signal (z-score) [5]: 0.036 | glycan array binding signal (z-score) [6]: -0.475 | glycan array binding signal (z-score) [7]: -0.103 | glycan array binding signal (z-score) [8]: -0.617 | glycan array binding signal (z-score) [9]: 0.278 | glycan array binding signal (z-score) [10]: 0.096 | glycan array binding signal (z-score) [11]: -0.249 | glycan array binding signal (z-score) (Fuc(a1-4)GlcNAc): 0.688 | glycan array binding signal (z-score) [12]: -0.261 | glycan array binding signal (z-score) [13]: 3.25 | glycan array binding signal (z-score) [14]: 0.305 | glycan array binding signal (z-score) [15]: -1.2 | glycan array binding signal (z-score) [16]: 0.709 | glycan array binding signal (z-score) [17]: 0.662 | glycan array binding signal (z-score) [18]: 2.23 | glycan array binding signal (z-score) [19]: -1.72 | glycan array binding signal (z-score) [20]: -0.35 | glycan array binding signal (z-score) [21]: 0.746 | glycan array binding signal (z-score) [22]: -1.6 | glycan array binding signal (z-score) [23]: 2.73 | glycan array binding signal (z-score) [24]: 2.68 | glycan array binding signal (z-score) [25]: 2.97 | glycan array binding signal (z-score) (Gal3S(b1-3)GalNAc): 0.361 | glycan array binding signal (z-score) (Gal3S6S(b1-4)GlcNAc6S): 1.02 | glycan array binding signal (z-score) (Gal6S(b1-3)GlcNAc): -1.93 | glycan array binding signal (z-score) (Gal6S(b1-4)Glc): -0.15 | glycan array binding signal (z-score) [26]: -0.809 | glycan array binding signal (z-score) (GalNAc(b1-4)GlcNAc): -0.143 | glycan array binding signal (z-score) (GalNAc4S6S(b1-4)GlcNAc): 1.06 | glycan array binding signal (z-score) [27]: 2.41 | glycan array binding signal (z-score) [28]: -0.695 | glycan array binding signal (z-score) (GlcNAc(b1-6)GalNAc): 3.2 | glycan array binding signal (z-score) (Kdn(a2-6)Gal(b1-4)GlcNAc): 2.33 | glycan array binding signal (z-score) [29]: -0.012 | glycan array binding signal (z-score) [30]: 1.13 | glycan array binding signal (z-score) [31]: -1.39 | glycan array binding signal (z-score) [32]: 2.21 | glycan array binding signal (z-score) [33]: 3 | glycan array binding signal (z-score) [34]: -0.491 | glycan array binding signal (z-score) [35]: -0.571 | glycan array binding signal (z-score) [36]: 0.944 | glycan array binding signal (z-score) [37]: 0.511 | glycan array binding signal (z-score) (Neu5Ac(a2-3)GalNAc): -0.745 | glycan array binding signal (z-score) [38]: 2.64 | glycan array binding signal (z-score) [39]: -0.548 | glycan array binding signal (z-score) [40]: 0.045 | glycan array binding signal (z-score) [41]: -1.09 | glycan array binding signal (z-score) [42]: 0.173 | glycan array binding signal (z-score) [43]: -1.08
